The text below walks through data of PubChem BioAssay (EPA / NIEHS).

Calls of active or inactive are those of the source. How the source made its calls: active means hit-call score of the fitted dose curve at least 0.9, where 1 is the maximum; inactive means score below 0.9.

Holding throughout (conditions): primary human lung fibroblasts
Read-out in experiment [1]: Basic fibroblast growth factor (bFGF), FGF2 (gene 2247)
Description: BSK_MyoF_bFGF: BioMAP Diversity Plus: MyoF Assay for Basic fibroblast growth factor (bFGF) Biomarker Activity (AID 2284246). In outline:
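Primary human lung fibroblast culture, 24 h compound exposure; ELISA read-out of bFGF. Positive-direction fit vs DMSO baseline. Cytotoxicity: SRB stain (0.1% SRB, 10% TCA fixation, 560 nm) in parallel wells.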

Read-out in experiment [2]: Plasminogen activator inhibitor-1 (PAI1), SERPINE1 (gene 5054)
Description: BSK_MyoF_PAI1: BioMAP Diversity Plus: MyoF Assay for Plasminogen activator inhibitor-1 (PAI1) Biomarker Activity (AID 2284256).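 On outcome: PAI-1 protein level measured by ELISA in fibroblast cultures; PAI-1 read 24 h after compound addition.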 The procedure, abridged: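 Human lung fibroblasts (MyoF system) were exposed to test chemicals for 24 h, then PAI-1 was quantified by ELISA. Activity was fitted in the positive (signal-gain) direction relative to DMSO vehicle as baseline.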

Read-out in experiment [3]: Interleukin-8 (IL8), CXCL8 (gene 3576)
Description: BSK_MyoF_IL8: BioMAP Diversity Plus: MyoF Assay for Interleukin-8 (IL8) Biomarker Activity (AID 2284261). The procedure, abridged: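 IL-8 quantified by ELISA after 24 h compound exposure of primary human lung fibroblasts. SRB staining of parallel cultures flagged cytotoxicity; DMSO served as baseline.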

Read-out in a further experiment: Decorin, DCN (gene 1634)
Description: BSK_MyoF_Decorin: BioMAP Diversity Plus: MyoF Assay for Decorin Biomarker Activity (AID 2284265). In outline:
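Decorin protein was quantified by ELISA 24 h after chemical addition to primary human lung fibroblasts and analysed as increase over DMSO. Cytotoxicity was tracked in parallel cultures by SRB total-protein staining read at 560 nm.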

The nature of experiment [4]: BSK_MyoF_SRB: Viability Assessment in the BioMAP Diversity Plus: MyoF Assay (AID 2284267).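 Further: total protein by SRB absorbance in parallel cultures as cytotoxicity measure; cells assessed 24 h after compound addition.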 The procedure, abridged: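 Lung fibroblast cultures, 24 h post-dose; fix 10% TCA, stain 0.1% SRB, read 560 nm. Signal = total protein as cytotoxicity measure; fitted relative to DMSO negative control.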

With `CCCCCCCCCCCCCCCC(=O)OC/C=C(C)/C=C/C=C(C)/C=C/C1=C(C)CCCC1(C)C`, the outcome was “inactive” in experiment [1]; “inactive” in experiment [2]; “inactive” in experiment [3]; “inactive” in the experiment with Decorin, DCN (gene 1634); “inactive” in experiment [4].

On to `CN(C)C(=O)Nc1ccc(Oc2ccc(Cl)cc2)cc1`, for which the outcome in experiment [1] was “inactive”; in experiment [3] it was “inactive”; with Decorin, DCN (gene 1634), “inactive”; in experiment [4] it was “inactive”. The AC50 (usually the concentration at which the activity in the assay is half-maximal) in experiment [2] was 0.016 µM (active).

For the compound `CCCCOC(=O)CCCCCCCC(=O)OCCCC`, the outcome in experiment [1] was “inactive”; in experiment [2], “inactive”; in experiment [3], “inactive”; with Decorin, DCN (gene 1634), “inactive”; in experiment [4], “inactive”.

In the case of `CSCCC=O`, the outcome was “inactive” in experiment [1]; “inactive” in experiment [2]; “inactive” in experiment [3]; “inactive” with Decorin, DCN (gene 1634); “inactive” in experiment [4].

As to `COc1ccc(OC)c(N=Nc2c(O)ccc3ccccc23)c1`, the half-maximal activity concentration (AC50) is 20 µM (active) in experiment [1], 0.0788 µM (active) in experiment [3] and 6.83 µM (active) in experiment [4]. In addition, the outcome in experiment [2] was “inactive”; with Decorin, DCN (gene 1634) it was “inactive”.

In the case of `c1ccc(CCc2ccccc2)cc1`, the AC50 was 30.4 µM (active) in experiment [1]; 35.2 µM (active) in experiment [2]; 26.8 µM (active) with Decorin, DCN (gene 1634); 37.2 µM (active) in experiment [4]. Also, the outcome in experiment [3] was inactive.

Consider `C=C(C)C(=O)OCC(CC)(COC(=O)C(=C)C)COC(=O)C(=C)C`, for which the AC50 in experiment [1] is 29.4 µM (active); in experiment [2], 13 µM (active); in the experiment with Decorin, DCN (gene 1634) it was 10.1 µM (active); in experiment [4], 15.5 µM (active). In addition, in experiment [3], the result was inactive.

Take `CC(C)(C)CC(C)(C)c1ccc(OCCOCC[N+](C)(C)Cc2ccccc2)cc1`: the AC50 is 8.49 µM (active) in experiment [1], 5 µM (active) in experiment [2], 5 µM (active) in experiment [3] and 7.98 µM (active) in experiment [4]. In the experiment with Decorin, DCN (gene 1634), the result was inactive.

As for `CC=Cc1ccc(OCC)c(O)c1`, the outcome is “inactive” in experiment [1]; “inactive” in experiment [2]; “inactive” in experiment [3]; “inactive” with Decorin, DCN (gene 1634); “inactive” in experiment [4].

Consider `C=C(C)C(=O)OCCOCCOCCOCCOC(=O)C(=C)C`, for which the outcome was “inactive” in experiment [1]; “inactive” in experiment [2]; “inactive” in experiment [3]; “inactive” with Decorin, DCN (gene 1634); “inactive” in experiment [4].

Regarding `C1=CC2C3C=CC(C3)C2C1` (stereo not given), the outcome is “inactive” in experiment [1]; “inactive” in experiment [2]; “inactive” in experiment [3]; “inactive” with Decorin, DCN (gene 1634); “inactive” in experiment [4].

On to `CC(=O)Nc1ccc(C(=O)CCl)cc1`, for which the AC50 in experiment [1] was 32.5 µM (active); in experiment [2], 13.7 µM (active); in experiment [3], 29.6 µM (active); in experiment [4] it was 29.3 µM (active). The outcome in the experiment with Decorin, DCN (gene 1634) was inactive.

Take `CN(c1nccc(=O)[nH]1)C1CCN(c2nc3ccccc3n2Cc2ccc(F)cc2)CC1`: the outcome was “inactive” in experiment [1]; “inactive” in experiment [2]; “inactive” in experiment [3]; “inactive” with Decorin, DCN (gene 1634); “inactive” in experiment [4].

On to `CC1(C)C2=CCCC(C)(C)[C@]23CC[C@H]1C3`, for which the outcome in experiment [1] was “inactive”; in experiment [3], “inactive”; in the experiment with Decorin, DCN (gene 1634), “inactive”. The concentration at half-maximal activity (AC50) in experiment [2] was 35.3 µM (active); in experiment [4] it was 30.9 µM (active).

As for `CCC(C)c1cc([N+](=O)[O-])cc([N+](=O)[O-])c1OC(=O)OC(C)C` (stereo not given), the half-maximal activity concentration (AC50) in experiment [1] was 27.7 µM (active); in experiment [2] it was 11.7 µM (active); in experiment [3], 35.8 µM (active); with Decorin, DCN (gene 1634), 24.4 µM (active); in experiment [4], 13.4 µM (active).

Take `c1ccc2cc(Nc3ccc(Nc4ccc5ccccc5c4)cc3)ccc2c1`: the outcome in experiment [1] is “inactive”; in experiment [2] it was “inactive”; in experiment [3], “inactive”; with Decorin, DCN (gene 1634), “inactive”; in experiment [4] it was “inactive”.

For `CCCCCC(C=O)=Cc1ccccc1`, the outcome in experiment [1] was “inactive”; in experiment [2] it was “inactive”; in experiment [3], “inactive”; with Decorin, DCN (gene 1634), “inactive”; in experiment [4] it was “inactive”.

For the compound `CC(=O)C1(C)CC2=C(CCCC2(C)C)CC1C` (stereo not given), the AC50 in experiment [1] was 29.3 µM (active); in experiment [2], 11.2 µM (active); in experiment [4] it was 14.6 µM (active). Moreover, the outcome was “inactive” in experiment [3] and “inactive” in the experiment with Decorin, DCN (gene 1634).

Regarding `IC(I)I`, the outcome in experiment [1] is “inactive”; in experiment [2], “inactive”; in experiment [3], “inactive”; in the experiment with Decorin, DCN (gene 1634) it was “inactive”; in experiment [4], “inactive”.

Regarding `O=C1OC[C@H](Cc2cccc(O)c2)[C@H]1Cc1cccc(O)c1`, the outcome in experiment [1] was “inactive”; in experiment [2], “inactive”; in experiment [3], “inactive”; with Decorin, DCN (gene 1634), “inactive”; in experiment [4], “inactive”.

For the compound `CS(=O)(=O)c1ccc(C2=C(c3ccccc3)C(=O)OC2)cc1`, the outcome in experiment [1] is “inactive”; in experiment [3], “inactive”; with Decorin, DCN (gene 1634) it was “inactive”; in experiment [4], “inactive”. For the same compound, the concentration at half-maximal activity (AC50) in experiment [2] is 0.0082 µM (active).

In the case of `CC(=O)c1c(C)c([N+](=O)[O-])c(C(C)(C)C)c([N+](=O)[O-])c1C`, the outcome in experiment [1] was “inactive”; in experiment [2], “inactive”; in experiment [3], “inactive”; in the experiment with Decorin, DCN (gene 1634) it was “inactive”; in experiment [4], “inactive”.

With `O=C1OC2(c3ccccc31)c1ccc(O)c(Br)c1Oc1c2ccc(O)c1Br`, the outcome in experiment [1] is “inactive”; in experiment [3], “inactive”; in the experiment with Decorin, DCN (gene 1634) it was “inactive”; in experiment [4], “inactive”. Moreover, the AC50 in experiment [2] was 9.25 µM (active).
